Laboratory results published in ChEMBL document CHEMBL3988442, “University of Dundee, Small-Polar-MMV Screening Library” (2021).
For some of these results: Measured potencies and affinities stand elsewhere.

What was measured:
[1] = target: T1, Methionyl-tRNA synthetase, putative (Leishmania donovani (strain BPK282A1)) (UniProt E9BF75); experiment: Leishmania donovani Methionine tRNA synthetase (LdMetRS):v7. Dose response assay; format: functional; parameters: conc 80 nM, time 150 minutes
T1 sequence (whole entry): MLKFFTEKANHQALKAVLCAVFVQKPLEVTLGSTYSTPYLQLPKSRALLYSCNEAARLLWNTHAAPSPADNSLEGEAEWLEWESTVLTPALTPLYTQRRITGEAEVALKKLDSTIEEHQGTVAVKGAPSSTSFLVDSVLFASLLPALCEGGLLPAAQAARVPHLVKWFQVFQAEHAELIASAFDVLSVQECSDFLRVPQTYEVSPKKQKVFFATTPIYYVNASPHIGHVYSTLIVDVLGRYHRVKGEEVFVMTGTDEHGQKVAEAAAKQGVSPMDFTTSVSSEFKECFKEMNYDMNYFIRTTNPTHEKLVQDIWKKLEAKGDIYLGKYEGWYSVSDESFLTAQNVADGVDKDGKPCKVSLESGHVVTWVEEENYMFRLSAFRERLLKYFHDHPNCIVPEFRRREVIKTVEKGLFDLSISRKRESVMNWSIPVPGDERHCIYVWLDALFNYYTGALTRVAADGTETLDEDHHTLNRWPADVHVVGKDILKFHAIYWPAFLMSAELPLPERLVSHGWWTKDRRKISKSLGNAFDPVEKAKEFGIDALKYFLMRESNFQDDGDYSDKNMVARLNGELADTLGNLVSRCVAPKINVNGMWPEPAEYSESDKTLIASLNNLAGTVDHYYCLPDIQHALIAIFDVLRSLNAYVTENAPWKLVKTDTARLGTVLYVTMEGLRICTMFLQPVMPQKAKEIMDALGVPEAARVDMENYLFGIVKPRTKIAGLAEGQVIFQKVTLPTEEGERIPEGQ

[2] = target: Protein translocase subunit SecA (Escherichia coli (strain K12)) (UniProt P10408); experiment: Assay to Identify E. coli SecA ATPase Inhibitors; format: functional; parameters: scale not given: direction of the effect not stated beside the values; conditions: 30 µM
[3] = target: T2, Ubiquitin-activating enzyme e1, putative (Leishmania donovani (strain BPK282A1)) (UniProt E9BSI1); experiment: Leishmania donovani Ubiquitin Activating Enzyme (LdE1); format: functional; parameters: scale not given: direction of the effect not stated beside the values; conditions: 30 µM
T2 sequence (whole entry): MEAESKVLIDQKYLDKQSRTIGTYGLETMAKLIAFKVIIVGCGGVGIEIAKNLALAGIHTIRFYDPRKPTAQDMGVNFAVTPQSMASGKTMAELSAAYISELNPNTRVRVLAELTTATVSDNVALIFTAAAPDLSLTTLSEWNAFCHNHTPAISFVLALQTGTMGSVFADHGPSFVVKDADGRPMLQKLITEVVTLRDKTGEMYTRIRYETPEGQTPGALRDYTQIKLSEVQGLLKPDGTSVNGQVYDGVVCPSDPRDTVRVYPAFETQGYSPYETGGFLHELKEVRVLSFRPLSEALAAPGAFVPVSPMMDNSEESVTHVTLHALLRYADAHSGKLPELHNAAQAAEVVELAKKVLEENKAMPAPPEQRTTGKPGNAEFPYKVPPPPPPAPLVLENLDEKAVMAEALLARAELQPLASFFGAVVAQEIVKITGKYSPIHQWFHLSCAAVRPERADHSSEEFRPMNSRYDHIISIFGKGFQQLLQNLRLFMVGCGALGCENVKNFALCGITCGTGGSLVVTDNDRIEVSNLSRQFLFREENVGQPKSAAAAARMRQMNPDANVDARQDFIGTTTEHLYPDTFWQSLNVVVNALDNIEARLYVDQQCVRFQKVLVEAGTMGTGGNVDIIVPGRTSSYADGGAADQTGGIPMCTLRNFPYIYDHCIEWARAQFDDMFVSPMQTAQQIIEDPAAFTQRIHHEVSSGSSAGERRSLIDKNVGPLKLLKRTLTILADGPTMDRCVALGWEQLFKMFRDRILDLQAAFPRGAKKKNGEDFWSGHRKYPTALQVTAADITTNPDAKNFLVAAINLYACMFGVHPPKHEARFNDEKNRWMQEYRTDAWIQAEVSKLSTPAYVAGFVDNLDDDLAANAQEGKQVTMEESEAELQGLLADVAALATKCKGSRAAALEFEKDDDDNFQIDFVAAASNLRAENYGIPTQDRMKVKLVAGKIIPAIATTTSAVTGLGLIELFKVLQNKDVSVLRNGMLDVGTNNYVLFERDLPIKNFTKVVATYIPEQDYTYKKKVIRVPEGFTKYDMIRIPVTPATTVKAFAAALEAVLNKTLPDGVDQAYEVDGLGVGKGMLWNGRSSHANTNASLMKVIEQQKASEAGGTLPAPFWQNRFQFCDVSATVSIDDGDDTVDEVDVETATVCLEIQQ

[4] = target: AMP-activated protein kinase, AMPK (Homo sapiens) (UniProt P54646+O43741+P54619+Q9UGJ0+Q9Y478+Q13131+Q9UGI9); experiment: AMP-dependent Kinase enzyme assay. An in vitro enzyme assay that detects ADP turnover that is directly proportional to AMPK activity. This uses naive AMPK that is activated during the assay with MK-8722; format: functional; parameters: scale not given: direction of the effect not stated beside the values; conditions: 30 µM
[5] = target: Sialic acid-binding Ig-like lectin 9 (Homo sapiens) (UniProt Q9Y336); experiment: Hs-Siglec9 ALPHAscreen SOP 20170721; parameters: scale not given: direction of the effect not stated beside the values; conditions: 10 µM
Trypanosoma cruzi = experiment: Trypanosoma cruzi phosphomannomutase and mannose-1-phosphate guanylyltransferase assay; format: functional; parameters: scale not given: direction of the effect not stated beside the values; conditions: 10 µM
[6] = target: T3, Arginase-2, mitochondrial (Homo sapiens) (UniProt P78540); experiment: in vitro enzyme assay to detect the production of urea directly proportional to the activity of Arginase II; format: functional; parameters: scale not given: in the data most compounds retested in dose-response had high values; conditions: 33.3 µM
T3 sequence (whole entry): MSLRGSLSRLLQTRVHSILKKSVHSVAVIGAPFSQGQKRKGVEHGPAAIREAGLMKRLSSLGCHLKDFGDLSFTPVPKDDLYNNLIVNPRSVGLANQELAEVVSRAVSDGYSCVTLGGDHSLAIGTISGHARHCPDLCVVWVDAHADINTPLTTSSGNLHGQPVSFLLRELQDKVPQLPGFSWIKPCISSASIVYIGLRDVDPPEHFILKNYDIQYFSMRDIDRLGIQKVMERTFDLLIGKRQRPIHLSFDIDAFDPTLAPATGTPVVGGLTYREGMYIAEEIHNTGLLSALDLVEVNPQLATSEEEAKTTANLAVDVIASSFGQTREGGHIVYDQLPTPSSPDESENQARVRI

[7] = target: T4, Proteasome subunit beta (Trypanosoma cruzi) (UniProt O96673); experiment: Trypanosoma cruzi proteasome chymotrypsin-like activity (TcProtChymo) assay.; format: functional; parameters: scale not given: in the data most compounds retested in dose-response had high values; conditions: 9.37 µM
T4 sequence (whole entry): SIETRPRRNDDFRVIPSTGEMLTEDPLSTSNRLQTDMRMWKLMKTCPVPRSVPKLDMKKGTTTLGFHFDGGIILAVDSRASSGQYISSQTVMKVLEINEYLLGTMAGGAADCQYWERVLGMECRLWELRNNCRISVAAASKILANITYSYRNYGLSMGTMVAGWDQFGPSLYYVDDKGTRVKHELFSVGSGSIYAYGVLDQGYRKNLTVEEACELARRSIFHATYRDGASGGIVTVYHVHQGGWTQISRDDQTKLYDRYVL

Homo sapiens = species: Homo sapiens; experiment: To identify inhibition of the IFN signalling (Jak-Stat) pathway via expression of an eGFP reporter gene under the control of an IFN-stimulated response element (ISRE) containing MxA promoter.; format: functional; parameters: scale not given: direction of the effect not stated beside the values; conditions: 30 µM
[8] = target: T5, Tyrosyl-tRNA synthetase, putative (Trypanosoma cruzi (strain CL Brener)) (UniProt Q4DSP6); experiment: Trypanosoma cruzi tyrosyl tRNA synthetase (TcYRS) _High Tyrosine SOP; format: functional; parameters: scale not given: in the data most compounds retested in dose-response had high values; conditions: 30 µM
T5 sequence (whole entry): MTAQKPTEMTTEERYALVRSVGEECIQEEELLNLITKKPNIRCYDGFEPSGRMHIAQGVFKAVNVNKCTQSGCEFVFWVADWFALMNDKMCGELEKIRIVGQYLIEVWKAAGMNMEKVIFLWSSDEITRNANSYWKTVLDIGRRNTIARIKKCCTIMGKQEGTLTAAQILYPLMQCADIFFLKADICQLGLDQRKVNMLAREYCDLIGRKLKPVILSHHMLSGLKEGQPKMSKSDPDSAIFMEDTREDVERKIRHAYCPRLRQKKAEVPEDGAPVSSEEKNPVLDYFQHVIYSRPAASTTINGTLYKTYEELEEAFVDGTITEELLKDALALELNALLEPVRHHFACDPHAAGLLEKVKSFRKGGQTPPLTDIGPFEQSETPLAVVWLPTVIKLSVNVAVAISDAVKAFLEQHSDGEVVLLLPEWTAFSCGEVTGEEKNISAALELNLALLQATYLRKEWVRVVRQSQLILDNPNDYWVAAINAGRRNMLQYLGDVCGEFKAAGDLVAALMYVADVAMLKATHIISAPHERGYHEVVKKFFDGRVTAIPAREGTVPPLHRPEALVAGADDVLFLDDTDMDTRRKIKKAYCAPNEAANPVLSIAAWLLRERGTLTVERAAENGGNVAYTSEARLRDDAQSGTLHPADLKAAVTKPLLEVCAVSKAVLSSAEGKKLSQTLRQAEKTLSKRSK

[9] = target: T5, Tyrosyl-tRNA synthetase, putative (Trypanosoma cruzi (strain CL Brener)); experiment: Trypanosoma cruzi tyrosyl tRNA synthetase (TcYRS) SOP; format: functional; parameters: scale not given: direction of the effect not stated beside the values; conditions: 30 µM
[10] = target: Chromo domain-containing protein 1 (Saccharomyces cerevisiae (strain ATCC 204508 / S288c) (Baker's yeast)) (UniProt P32657); experiment: ScCHD-1 Enzyme Inhibition Assay; format: functional; parameters: scale not given: in the data most compounds retested in dose-response had high values; conditions: 30 µM
Chromo domain-containing protein 1 (Saccharomyces cerevisiae (strain ATCC 204508 / S288c) (Baker's yeast)), sequence (P32657 whole entry, the tested form may be a part): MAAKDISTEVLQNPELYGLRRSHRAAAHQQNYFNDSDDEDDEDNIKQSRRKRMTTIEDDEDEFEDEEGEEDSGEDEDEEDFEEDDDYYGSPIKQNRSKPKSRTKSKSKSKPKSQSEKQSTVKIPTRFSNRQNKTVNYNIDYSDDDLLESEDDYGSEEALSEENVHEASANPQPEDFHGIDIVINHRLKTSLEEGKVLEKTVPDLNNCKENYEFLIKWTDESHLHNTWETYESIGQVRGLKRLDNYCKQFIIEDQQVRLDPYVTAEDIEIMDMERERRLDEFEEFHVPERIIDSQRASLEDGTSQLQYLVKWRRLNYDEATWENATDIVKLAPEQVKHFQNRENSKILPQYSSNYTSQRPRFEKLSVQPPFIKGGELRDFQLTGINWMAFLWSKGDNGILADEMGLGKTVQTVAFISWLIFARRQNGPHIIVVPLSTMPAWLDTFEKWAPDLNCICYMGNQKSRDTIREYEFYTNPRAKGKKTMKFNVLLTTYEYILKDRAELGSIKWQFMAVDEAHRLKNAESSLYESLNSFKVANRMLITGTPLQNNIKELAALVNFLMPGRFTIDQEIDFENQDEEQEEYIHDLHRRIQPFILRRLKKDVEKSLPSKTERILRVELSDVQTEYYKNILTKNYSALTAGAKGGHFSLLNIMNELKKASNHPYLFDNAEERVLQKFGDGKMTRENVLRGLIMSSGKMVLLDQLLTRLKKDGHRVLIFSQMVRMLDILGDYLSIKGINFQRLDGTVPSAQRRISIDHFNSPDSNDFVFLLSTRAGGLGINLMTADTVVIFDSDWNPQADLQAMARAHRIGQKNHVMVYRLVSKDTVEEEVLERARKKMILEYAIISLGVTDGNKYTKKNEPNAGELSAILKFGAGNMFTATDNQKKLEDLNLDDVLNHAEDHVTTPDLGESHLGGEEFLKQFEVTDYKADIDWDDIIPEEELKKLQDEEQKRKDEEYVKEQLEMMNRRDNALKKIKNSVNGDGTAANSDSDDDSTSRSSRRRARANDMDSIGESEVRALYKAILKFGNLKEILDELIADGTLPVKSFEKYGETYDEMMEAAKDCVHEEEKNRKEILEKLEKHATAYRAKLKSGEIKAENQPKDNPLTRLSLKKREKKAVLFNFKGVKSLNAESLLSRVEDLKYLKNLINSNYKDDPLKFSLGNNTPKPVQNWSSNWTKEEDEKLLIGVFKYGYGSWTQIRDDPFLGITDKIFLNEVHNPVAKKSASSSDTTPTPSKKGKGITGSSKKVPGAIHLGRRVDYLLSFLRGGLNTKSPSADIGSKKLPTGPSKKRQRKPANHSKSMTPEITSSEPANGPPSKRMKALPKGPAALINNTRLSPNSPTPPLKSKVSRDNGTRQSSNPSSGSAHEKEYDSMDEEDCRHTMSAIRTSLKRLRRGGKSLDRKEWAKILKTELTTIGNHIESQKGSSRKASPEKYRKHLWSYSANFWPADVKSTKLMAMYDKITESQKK

Protein translocase subunit SecA (Escherichia coli (strain K12)), sequence (P10408 whole entry): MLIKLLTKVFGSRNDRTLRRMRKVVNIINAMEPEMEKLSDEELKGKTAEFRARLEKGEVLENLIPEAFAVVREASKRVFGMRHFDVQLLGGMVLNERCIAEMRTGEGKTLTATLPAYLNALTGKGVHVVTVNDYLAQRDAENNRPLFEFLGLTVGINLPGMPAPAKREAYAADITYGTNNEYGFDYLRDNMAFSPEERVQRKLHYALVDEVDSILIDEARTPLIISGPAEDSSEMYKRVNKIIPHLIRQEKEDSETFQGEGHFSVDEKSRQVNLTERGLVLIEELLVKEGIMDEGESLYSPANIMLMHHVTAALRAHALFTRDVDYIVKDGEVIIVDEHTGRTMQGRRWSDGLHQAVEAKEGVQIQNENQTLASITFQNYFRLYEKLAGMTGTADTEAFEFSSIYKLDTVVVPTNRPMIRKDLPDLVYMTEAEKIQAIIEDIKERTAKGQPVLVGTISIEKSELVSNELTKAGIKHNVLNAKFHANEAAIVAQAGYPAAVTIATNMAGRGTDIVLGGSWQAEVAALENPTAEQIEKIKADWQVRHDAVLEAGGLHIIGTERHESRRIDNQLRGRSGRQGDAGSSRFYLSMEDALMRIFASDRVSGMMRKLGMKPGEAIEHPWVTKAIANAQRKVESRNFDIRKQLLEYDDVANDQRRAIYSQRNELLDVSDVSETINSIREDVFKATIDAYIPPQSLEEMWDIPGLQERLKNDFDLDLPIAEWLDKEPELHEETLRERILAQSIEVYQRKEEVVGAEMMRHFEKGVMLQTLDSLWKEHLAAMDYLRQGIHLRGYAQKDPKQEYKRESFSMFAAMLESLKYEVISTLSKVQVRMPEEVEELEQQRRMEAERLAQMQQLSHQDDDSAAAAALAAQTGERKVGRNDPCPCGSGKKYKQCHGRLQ
Sialic acid-binding Ig-like lectin 9 (Homo sapiens), sequence (Q9Y336 whole entry): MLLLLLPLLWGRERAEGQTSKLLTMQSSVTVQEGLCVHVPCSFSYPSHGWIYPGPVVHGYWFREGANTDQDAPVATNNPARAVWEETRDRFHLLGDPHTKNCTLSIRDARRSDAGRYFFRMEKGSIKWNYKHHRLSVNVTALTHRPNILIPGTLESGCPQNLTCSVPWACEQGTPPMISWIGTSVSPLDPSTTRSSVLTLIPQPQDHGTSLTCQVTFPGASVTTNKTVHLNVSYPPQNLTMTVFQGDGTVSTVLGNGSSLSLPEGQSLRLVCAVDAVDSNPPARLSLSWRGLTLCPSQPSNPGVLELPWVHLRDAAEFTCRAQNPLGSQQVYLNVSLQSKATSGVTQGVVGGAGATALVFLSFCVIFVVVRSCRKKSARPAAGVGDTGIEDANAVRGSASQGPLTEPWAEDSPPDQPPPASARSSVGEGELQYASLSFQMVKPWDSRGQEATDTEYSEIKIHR

Q: With `N#CC1CCCN(c2nc(-c3ccccc3)nc3c2CCNCC3)C1` (stereo not drawn) as the compound, how does the PXC50 ([1]; MAX_EFFECT 13.59649123) read?
A: < 4

Q: What about the PXC50 ([1]; MAX_EFFECT 23.4375) of the same compound?
A: < 4

Q: And the Percent Effect [2]?
A: -2.62%

Q: And the Percent Effect [3]?
A: -5.48%

Q: And the Percent Effect [4]?
A: -0.435%

Q: And the Percent Effect [5]?
A: 0.626%

Q: And the Percent Effect (Trypanosoma cruzi)?
A: -4.17%

Q: And the Percent Effect [6]?
A: 2%

Q: What about the Percent Effect [7] of the same compound?
A: 11.2%

Q: And the Percent Effect (Homo sapiens)?
A: 2.12%

Q: And the Percent Effect [8]?
A: 4.17%

Q: What about the Percent Effect [9] of the same compound?
A: 3.7%

Q: And the Percent Effect [10]?
A: 9.39%

Q: What does the source list for `Cn1ncc2c(NCCO)nc(Nc3ccc(F)c(F)c3)nc21`?
A: PXC50 ([1]; BOTTOM 1.675324724, HILLSLOPE 0.887004354, MAX_EFFECT 86.8852459, TOP 97.31963994): 5.01; PXC50 ([1]; BOTTOM 3.874295481, HILLSLOPE 1.000014766, MAX_EFFECT 87.03703704, TOP 93.55609097): 5.08; PXC50 ([1]; BOTTOM 3.975924252, HILLSLOPE 0.806965021, MAX_EFFECT 84.10596026, TOP 99.5157675): 4.91; PXC50 ([1]; BOTTOM 7.489204203, HILLSLOPE 1.122010423, MAX_EFFECT 83.60655738, TOP 90.20006383): 4.96; PXC50 ([1]; BOTTOM -1.215365939, HILLSLOPE 0.665929937, MAX_EFFECT 87.19646799, TOP 108.6182019): 4.92

Q: How did the PXC50 ([1]; BOTTOM 0.59496429, HILLSLOPE 1.142527095, MAX_EFFECT 61.72248804, TOP 100.0) turn out when `CN(c1ncnc2ccccc12)C1CCCN(c2cccnn2)C1` (stereo not drawn) was run?
A: 4.15

Q: And the PXC50 ([1]; BOTTOM 4.775047561, HILLSLOPE 1.968197794, MAX_EFFECT 73.89635317, TOP 73.89635317)?
A: 4.48

Q: What about the PXC50 ([1]; BOTTOM 7.086189247, HILLSLOPE 1.125976509, MAX_EFFECT 60.07005254, TOP 100.0) of the same compound?
A: 4.1

Q: And the PXC50 ([1]; BOTTOM 8.519162934, HILLSLOPE 1.512392504, MAX_EFFECT 75.36231884, TOP 100.0)?
A: 4.28

Q: And the PXC50 ([1]; BOTTOM -1.496045735, HILLSLOPE 1.12468747, MAX_EFFECT 69.3877551, TOP 100.0)?
A: 4.34

Q: What does the source list for `Cc1nn(C)c(C)c1CCn1cncc1-c1ccc2c(c1)CC(C)N2C` (stereo not drawn)?
A: PXC50 ([1]; BOTTOM 5.604710013, HILLSLOPE 1.073782549, MAX_EFFECT 50.43327556, TOP 78.0664514): 4.19; PXC50 ([1]; MAX_EFFECT 34.22818792): < 4; PXC50 ([1]; MAX_EFFECT 37.5): < 4; PXC50 ([1]; MAX_EFFECT 42.63038549): < 4; PXC50 ([1]; MAX_EFFECT 45.23364486): < 4
